Hits are enriched below; roughly 2.6% of the tested compounds scored in any of these assays.
TWEAK Fn14 block – blocks TWEAK-Fn14 interaction in a reporter cell assay. TWEAK-stimulated Fn14 reporter cells, luciferase luminescence, 8 h. inhibition, % at 10 µM. 360,000 tested, 2% active. AID 1159606; in the data active means inhibition above about 50%
aDG glyco up – increases alpha dystroglycan glycosylation; AID 624168; activation, % at 10 µM; 360,000 tested, 0.22% active; Pro5-aDG cells, alpha-DG glycosylation AlphaScreen (IIH6); 0% Pro5, 100% B10-LARGE cell signal;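 active means activation of at least 8% versus controls, or a plate z-score of at least 8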;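 further: Pro5 are CHO cells carrying HIG-tagged alpha-DG that lacks glycosylation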
LGR2 inh – inhibitors of bursicon-induced Drosophila LGR2 receptor cAMP signaling; 380,000 tested, 0.35% active; HEK293 LGR2, CRE-luciferase, bursicon-stimulated, 4 h; inhibition, % at 9.99 µM;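 active means drop in luminescence signal, shown as inhibition above about 50% in the replicate tests, limit read from the data, passing the limit was not always enough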;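 further: agonist challenge used bursicon conditioned medium at about half maximal strength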
TROY signal inh – TROY signaling inhibition. Q293 LMP1-TROYcd NF-kB luciferase reporter, 4 h. inhibition, % at 10 µM. 360,000 tested, 0.98% active. AID 1347056;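 active means compounds whose plate-normalised and pattern-corrected inhibition of the luciferase reporter signal at the single screening dose is 50% or more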
EBV LMP1 NFkB – Epstein-Barr LMP1 NF-kappaB reporter inhibition | AID 504558 | 350,000 tested, 0.69% active | inhibition, % at 12.5 µM | LMP1-induced NF-kappaB luciferase reporter cells, luminescence; in the data active means inhibition above about 41%
HSP90 inh – blocks HSP90-mediated luciferase refolding in reticulocyte lysate; Rabbit reticulocyte lysate, luciferase refolding luminescence, 3 h; inhibition, % at 5.6 µM; 290,000 tested, 0.91% active;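 active means inhibition above the screen-wide mean plus 3 SD, computed separately per campaign, cut at about 16% in these data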;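 further: inhibitors lower the luminescence because luciferase stays unfolded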
Numbers stand for hits; 0 = inactive; - = no result given.

SMILES	TWEAK Fn14 block	aDG glyco up	LGR2 inh	TROY signal inh	EBV LMP1 NFkB	HSP90 inh
COc1ccc2c3c(n(C)c2c1)[C@@H](CO)NCC31CCN(C(=O)Nc2ccccc2F)CC1	-	-	0	-	-	-
COc1ccc2c(Cl)c(-c3nnc(SCC(N)=O)n3C)sc2c1	0	0	0	0	0	0
Cc1cc(Cl)ccc1OC(C)C(=O)N1CCCN(C(=O)C(C)Oc2ccc(Cl)cc2C)CC1 (stereo not drawn)	63	0	-	0	0	0
Cc1ccn2c(NC3CCCCC3)c(-c3ccc(SC4CCCCC4)cc3)nc2c1	0	0	0	0	-	-
Cc1nc2cc(NCc3nc4ccccc4n3Cc3ccccc3)ccc2n1C	90	0	-	87	0	16
C[C@H](CO)N1C[C@H](C)[C@H](CN(C)Cc2ccc(-c3ccccc3)cc2)Oc2ccc(N(C)C)cc2C1=O	-	-	0	-	-	-
COCC#Cc1ccc([C@@H]2[C@H](C#N)N(C(=O)Cc3ccccc3)[C@H]2CO)cc1	-	-	0	-	-	-
CCNC(=O)[C@H]1[C@H](CO)[C@H]2Cn3c(ccc(C4=CCCCC4)c3=O)[C@@H]1N2CCC(F)(F)F	-	-	0	-	-	-
Cc1ccc(S(=O)(=O)Nc2ccc3c(c2)C(=O)N([C@H](C)CO)C[C@@H](C)[C@@H](CN(C)Cc2ccc(C(F)(F)F)cc2)OCCCC[C@H](C)O3)cc1	-	-	0	-	-	-
O=C(c1cc(C(=O)NCCc2ccccc2)c(=O)n(CCc2ccccc2)c1)c1cc(Cl)ccc1O	66	0	0	0	0	0
Cc1cccc(C)c1OCC(=O)NNC(=O)c1ccoc1C	51	0	-	-	0	0
O=C(C[C@H]1C=C[C@H](NC(=O)C2CCC2)[C@@H](CO)O1)NCC1CC1	-	-	0	-	-	-
CC(=O)NC1C(O)OC(CO)C(O)C1O (stereo not drawn)	0	0	0	0	80	-
Cc1ccc([N+](=O)[O-])cc1N(CC(=O)Nc1ccc(S(=O)(=O)Nc2cccc(C(F)(F)F)c2)cc1)S(C)(=O)=O	84.8	0	0	69.9	0	0
O=C(/C=C/c1cccs1)Nc1scc(-c2ccccc2)c1C(=O)O	60.5	0	-	0	0	0
O=C(c1ccccc1F)N1CCN(S(=O)(=O)c2ccc3c(c2)OCCO3)CC1	0	0	0	0	0	0
COc1cccc(-c2ccc(C3[C@@H]4CN(S(=O)(=O)c5cccc(OC)c5)C[C@H]3N4)cc2)c1 (stereo partly drawn)	-	-	0	-	-	-
CCc1cccc(N=c2c([N+](=O)[O-])nn(-c3ccc(Cl)cc3)n2O)c1	0	0	0	0	0	0
CC(C)C#Cc1ccc2c(c1)O[C@H](CN(C)C(=O)C1CCC1)[C@@H](C)CN([C@@H](C)CO)S2(=O)=O	-	-	0	-	-	-
Cn1c(C(=O)Nc2ccc3c(c2)OCCO3)cc2c(=O)n(C)c3ccccc3c21	64.9	0	0	0	0	0
CCN(CC)S(=O)(=O)c1cccc(-c2nnc(SCCCC(=O)c3ccccc3)o2)c1	0	0	-	0	0	0
CC(=O)Nc1ccc(N/C=C/C(=O)c2ccco2)cc1	0	0	-	0	0	0
O=C(O)CCc1ccc(-c2cccs2)n1NC(=O)c1ccco1	104.5	0	0	0	0	0
Cc1cccn2c(=O)c(/C=C(\C#N)C(=O)NC3CCS(=O)(=O)C3)c(Oc3ccccc3Cl)nc12 (stereo not drawn)	0	0	0	0	0	0
C/C(=N\NC(=O)c1ccc(CN2CCc3ccccc3C2)cc1)c1ccccc1O	83	0	0	0	0	0
SMILES	TWEAK Fn14 block	aDG glyco up	LGR2 inh	TROY signal inh	EBV LMP1 NFkB	HSP90 inh
Cc1cc(C(=O)Nc2cccc3c2O[C@@H](CN(C)S(=O)(=O)c2cccs2)[C@@H](C)CN([C@H](C)CO)C3=O)n(C)n1	-	-	0	-	-	-
O=C(Nc1ccc(S(=O)(=O)NC2=NCCCCC2)cc1)c1ccc(Cl)c([N+](=O)[O-])c1	0	0	0	0	0	-
COCC(=O)N(C)C[C@H]1Oc2cc(-c3ccncc3)ccc2S(=O)(=O)N([C@@H](C)CO)C[C@H]1C	-	-	0	-	-	-
CC(C)Cc1nc(N2CCN(C(=O)c3ccco3)CC2)c(C#N)c2c1CCCC2	0	0	0	53.0	0	0
Cc1ccccc1C(=O)OC(C)C(=O)NCc1ccc2c(c1)OCO2 (stereo not drawn)	0	0	0	0	0	-
CCOC(=O)CCS(=O)(=O)c1nc(-c2ccccc2)cc(C(F)(F)F)n1	83.5	0	-	0	0	0
CN(C)CCCNC(=O)C[C@H]1CC[C@@H]2[C@@H](COc3ccc(NC(=O)c4cccc(F)c4)cc3C(=O)N2C)O1	-	-	0	-	-	-
CCOc1ccc(NC(=S)Nc2ccc(OCC)cc2)cc1	0	0	0	0	0	0
COc1cc2c(cc1OC)/C(=C/c1ccc(Cl)cc1)C(=O)OC2	0	0	0	50	0	0
COc1ccc(-c2cn3c(C)c(C(=O)NC(C)C)sc3n2)cc1	0	0	-	0	0	0
O=c1oc(/C=C/c2ccc([N+](=O)[O-])s2)nc2ccccc12	0	0	-	0	0	0
O=c1[nH]c(=O)n(-c2ccc(F)cc2)c2c1C(C(F)(F)F)(C(F)(F)F)N=C(c1ccc(F)cc1)N2	64.6	0	0	0	0	0
CC(C)n1cnc2c(Nc3ccc(F)c(Cl)c3)nc(NCCO)nc21	0	0	-	0	0	0
CCN1CCN(Cc2ccc(NC(=O)c3ccc(C)c(NC(=O)c4nccnc4N)c3)cc2C(F)(F)F)CC1	0	0	0	0	57.3	-
O=C(/C=C/Nc1ccc(Br)cc1F)c1ccco1	63	0	89	0	0	0
O=C(Nc1cccc(S(=O)(=O)Nc2ccccc2Cl)c1)c1ccc(Cl)nc1	63	0	0	0	0	0
c1cncc(-c2nc(-c3ccc4c(c3)OCCO4)cs2)c1	52	0	0	0	0	0
CCCCn1c(/C=N/Nc2nc3ccccc3[nH]2)nc2ccccc21	0	0	0	0	0	0
C[C@@H]1CN([C@@H](C)CO)C(=O)c2cccc(NC(=O)c3ccncc3)c2O[C@@H]1CN(C)C(=O)Nc1ccccc1	-	-	0	-	-	-
COc1ccccc1NS(=O)(=O)c1ccc2oc(SCc3ccc(C#N)cc3)nc2c1	57.7	0	0	0	0	0
Cc1cc(C)cc(NC(=O)c2cc(C)n(Cc3cccs3)c2C)c1	0	0	0	0	0	0
Nc1ccc(C23CC4CC(CC(O)(C4)C2)C3)cc1	76	0	-	74	0	0
OC1CCC(Nc2ccn3nc(-c4cccc(OCc5ccccc5)c4)cc3n2)CC1 (stereo not drawn)	0	0	52	0	-	-
CC(C)(C)OC(=O)N1CCCC(C(=O)Nc2cccc(C(=O)NCCc3ccccc3)c2)C1 (stereo not drawn)	100	0	0	0	0	-
Cc1ccc(/C=N/N2CCN(C3c4ccccc4-c4ccccc43)CC2)s1	62	0	-	54	0	0
SMILES	TWEAK Fn14 block	aDG glyco up	LGR2 inh	TROY signal inh	EBV LMP1 NFkB	HSP90 inh
COc1ccc(-c2cn3c(C)c(C(=O)N4CCN(c5ccc(F)cc5)CC4)sc3n2)cc1	0	0	0	0	0	68
Cc1cc(C(F)(F)F)nn1CC(=O)Nc1cccnc1	66	0	-	-	0	0
COc1ccc(C2=NO[C@@H]3C(=O)N(c4ccc5c(c4)OCCO5)C(=O)[C@H]23)cc1OC	80.8	0	-	69.1	0	0
c1ccc(-c2noc(-c3cccnc3)n2)nc1	0	0	-	0	0	0
O=c1c(Cl)c(Nc2cccc(Cl)c2)cnn1-c1nc2ccccc2s1	62	0	0	0	0	16
CCCCn1c(NS(=O)(=O)c2ccccc2)c(S(=O)(=O)c2ccc(C)cc2)c2nc3ccccc3nc21	0	0	-	70	0	16
COc1ccccc1Cn1c(=O)c2ccccc2n2c(Sc3ncnc4sccc34)nnc12	89	0	-	0	0	0
